Assay results taken from PubChem BioAssay.
The source made the active and inactive calls.

Experiments:
[1] = biological target: Albumin (Bos taurus) (UniProt P02769); assay: bovine serum albumin binders on microarray, profiling panel, artefact control for SMM control protein annotation, biochemical, small-molecule microarray, Alexa647 label, 635/667 nm fluorescence (AID 1118); conditions: BSA-A647 binding, fluorescence 635 nm, higher = more signal;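 also: score merges 667 nm emission intensity and signal-to-noise per printed compound spot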
[2] = small-molecule microarray binders of probe aXIP, primary screen, biochemical, NeuroSMM set, 635/667 nm fluorescence (AID 1119); conditions: higher = more signal, called active from +8 up or from −8 down;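 also: probe is the protein aXip251-270 applied at 1 µg/mL to compound-printed slides; binding of probe to printed compounds measured as 667 nm fluorescence plus signal to noise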
[3] = small-molecule binders of probe aNOTCH3, primary screen, biochemical, small-molecule microarray, 635/667 nm fluorescence (AID 1120); conditions: higher = more signal;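 also: probe is a biotin-tagged antibody raised against NOTCH3 rather than NOTCH3 protein; score merges spot fluorescence near 667 nm with spot signal to noise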
[4] = small-molecule binders of probe aNOTCH2, primary screen, biochemical, small-molecule microarray, 635/667 nm fluorescence (AID 1121); conditions: higher = more signal;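 also: score merges feature fluorescence read at 667 nm with its signal to noise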
[5] = biological target: Carbonic anhydrase 2 (Homo sapiens) (UniProt P00918); assay: CAII small-molecule binders, profiling panel, biochemical, small-molecule microarray, Alexa647-labelled CAII (AID 1122); conditions: CAII-A647 binding fluorescence, higher = more signal
[6] = COS7 lysate on small-molecule microarray, probe aHis, 635 nm (AID 1123); conditions: COS7 cell lysate, fluorescence, higher = more signal;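 also: z-score combines 667nm fluorescence intensity with signal-to-noise per printed compound spot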
[7] = compound binding in COS7 lysate, probe aLAP1, primary screen, cell lysate, small-molecule microarray (AID 1124); conditions: probe aLAP1, fluorescence, higher = more signal;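 also: lysate comes from COS7 cells expressing LAP1 and is applied at 0.3 µg/mL; score merges spot fluorescence near 667 nm with signal-to-noise over triplicate slides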
[8] = test system: Sam68 (KHDRBS1); assay: Sam68 small-molecule binders, primary screen, biochemical, small-molecule microarray, 635 nm fluorescence (AID 1125); conditions: small-molecule microarray binding, higher = more signal;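 also: score merges 667 nm channel intensity with signal to noise over triplicate slides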
[9] = test system: Chordin-like protein 2 (CHRDL2); assay: CHRDL2 small-molecule binders, primary screen, biochemical, small-molecule microarray, 635 nm fluorescence (AID 1126); conditions: small-molecule microarray binding, fluorescence 635 nm; higher = more signal;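 also: printed compound slides probed with Chrdl2 protein at 4 µg/mL for 1 h at 4 C; score merges 667 nm emission intensity with signal to noise over three replicate slides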
[10] = biological target: Concanavalin-A (Canavalia ensiformis) (UniProt P02866); assay: ConA small-molecule binders, primary screen, artefact control for SMM control protein annotation, biochemical, small-molecule microarray, Alexa647 label, 635 nm (AID 1127); conditions: ConA-A647 binding fluorescence, higher = more signal;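 also: z combines 667 nm emission intensity with signal-to-noise across three replicate slides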
[11] = anti-His antibody binders, primary screen, artefact control for SMM control protein annotation, biochemical, small-molecule microarray, 635 nm fluorescence (AID 1128); conditions: anti-His Alexa647 antibody binding, higher = more signal;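 also: score merges feature fluorescence with signal-to-noise for each printed compound spot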
[12] = test system: Human papillomavirus type 1a E7 protein (residues 1-88); assay: HPV1a E7 small-molecule binders, primary screen, biochemical, small-molecule microarray, residues 1-88, 635 nm (AID 1129); conditions: small-molecule microarray binding, fluorescence 635 nm; higher = more signal
[13] = biological target: Focal adhesion kinase 1 (Homo sapiens) (UniProt Q05397); assay: small-molecule microarray binders of FAK, primary screen, biochemical, 635/667 nm fluorescence, BSA, DTT (AID 1130); conditions: PTK2 binding, 635 nm fluorescence, higher = more signal;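 also: composite of spot emission at 667 nm and signal to noise over triplicate slides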
[14] = test system: Fibrinogen (Alexa647-labelled); assay: fibrinogen binders on compound microarrays, profiling panel, artefact control for SMM control-protein annotation, biochemical, small-molecule microarray, 635/667 nm fluorescence (AID 1131); conditions: fibrinogen-A647 binding fluorescence, higher = more signal;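 also: z-score merges 667 nm fluorescence with per-spot signal-to-noise over triplicate slides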
[15] = biological target: Follistatin (Homo sapiens) (UniProt P19883); assay: follistatin binders on small-molecule microarrays, primary screen, biochemical, small-molecule microarray, 635/667 nm fluorescence (AID 1132); conditions: FST binding, 635 nm fluorescence, higher = more signal
[16] = biological target: Fibroblast growth factor 2 (Homo sapiens) (UniProt P09038); assay: FGF2 binders on small-molecule microarrays, primary screen, biochemical, small-molecule microarray, 635/667 nm fluorescence (AID 1133); conditions: small-molecule microarray binding, FGF2, fluorescence 635/667; higher = more signal
[17] = mitochondrial membrane potential change in A549 cells, profiling panel, cell-based, JC-1 fluorescence, basal, 24 h, 100 nL (AID 1138); conditions: higher = more signal;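 also: A549 lung adenocarcinoma cells under basal conditions with no added stimulus; test concentration not given here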
[18] = test system: Lefty1; assay: Lefty1 binders on small-molecule microarrays, primary screen, biochemical, small-molecule microarray, 635/667 nm fluorescence (AID 1139); conditions: small-molecule microarray binding, fluorescence 635/667; higher = more signal
[19] = test system: wheat germ agglutinin (Triticum aestivum), Alexa647-labelled; assay: wheat germ agglutinin binders on compound microarrays, profiling panel, artefact control for SMM control-protein annotation, biochemical, small-molecule microarray, 635/667 nm fluorescence (AID 1140); conditions: WGA-A647 binding, 635 nm fluorescence, higher = more signal;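 also: score merges 667 nm feature emission with signal to noise over triplicate slides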
[20] = biological target: Luciferin 4-monooxygenase (Photinus pyralis) (UniProt P08659); assay: firefly luciferase enzyme inhibitors, primary screen, biochemical, luminescence, purified enzyme, 2006 set (AID 1141); conditions: SteadyGlo luminescence, 30 min, higher = more signal, called active from +8 up or from −8 down;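 also: cell-free assay with purified firefly luciferase at 100 ng per well in PBS; test concentration not given here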
Sequence of Luciferin 4-monooxygenase (Photinus pyralis) (P08659 whole entry, looked up): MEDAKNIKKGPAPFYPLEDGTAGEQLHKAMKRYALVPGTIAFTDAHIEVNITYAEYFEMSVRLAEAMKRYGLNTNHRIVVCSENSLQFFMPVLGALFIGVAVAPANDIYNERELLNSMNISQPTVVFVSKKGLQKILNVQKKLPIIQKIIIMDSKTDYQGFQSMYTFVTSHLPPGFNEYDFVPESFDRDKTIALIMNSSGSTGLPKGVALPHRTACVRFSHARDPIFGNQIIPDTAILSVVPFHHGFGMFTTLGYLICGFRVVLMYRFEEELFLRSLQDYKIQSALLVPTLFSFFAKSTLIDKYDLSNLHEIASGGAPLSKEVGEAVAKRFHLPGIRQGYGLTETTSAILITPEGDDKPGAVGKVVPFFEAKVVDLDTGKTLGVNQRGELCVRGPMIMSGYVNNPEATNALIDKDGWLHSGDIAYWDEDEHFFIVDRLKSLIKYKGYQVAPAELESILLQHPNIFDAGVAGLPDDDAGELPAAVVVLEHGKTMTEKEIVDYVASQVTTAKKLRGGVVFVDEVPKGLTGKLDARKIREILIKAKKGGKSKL

Sequence of Follistatin (Homo sapiens) (P19883 whole entry, looked up): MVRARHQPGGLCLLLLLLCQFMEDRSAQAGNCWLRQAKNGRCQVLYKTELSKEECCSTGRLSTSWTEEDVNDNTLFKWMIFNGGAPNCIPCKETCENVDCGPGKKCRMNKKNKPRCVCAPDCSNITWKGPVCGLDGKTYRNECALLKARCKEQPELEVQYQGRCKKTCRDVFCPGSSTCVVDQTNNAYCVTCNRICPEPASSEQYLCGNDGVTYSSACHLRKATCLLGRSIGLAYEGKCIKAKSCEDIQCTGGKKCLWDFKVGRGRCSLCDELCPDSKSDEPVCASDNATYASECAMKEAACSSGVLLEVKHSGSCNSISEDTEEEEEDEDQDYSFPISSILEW
Sequence of Fibroblast growth factor 2 (Homo sapiens) (P09038 whole entry, looked up): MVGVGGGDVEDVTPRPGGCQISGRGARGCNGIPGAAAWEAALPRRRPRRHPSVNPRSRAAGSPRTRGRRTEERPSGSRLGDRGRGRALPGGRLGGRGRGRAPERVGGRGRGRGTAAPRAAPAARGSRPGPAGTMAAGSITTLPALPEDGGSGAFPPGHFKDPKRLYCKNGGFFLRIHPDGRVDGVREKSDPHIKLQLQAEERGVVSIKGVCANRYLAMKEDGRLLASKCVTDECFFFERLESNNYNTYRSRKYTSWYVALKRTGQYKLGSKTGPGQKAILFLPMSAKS
Sequence of Albumin (Bos taurus) (P02769 whole entry, looked up): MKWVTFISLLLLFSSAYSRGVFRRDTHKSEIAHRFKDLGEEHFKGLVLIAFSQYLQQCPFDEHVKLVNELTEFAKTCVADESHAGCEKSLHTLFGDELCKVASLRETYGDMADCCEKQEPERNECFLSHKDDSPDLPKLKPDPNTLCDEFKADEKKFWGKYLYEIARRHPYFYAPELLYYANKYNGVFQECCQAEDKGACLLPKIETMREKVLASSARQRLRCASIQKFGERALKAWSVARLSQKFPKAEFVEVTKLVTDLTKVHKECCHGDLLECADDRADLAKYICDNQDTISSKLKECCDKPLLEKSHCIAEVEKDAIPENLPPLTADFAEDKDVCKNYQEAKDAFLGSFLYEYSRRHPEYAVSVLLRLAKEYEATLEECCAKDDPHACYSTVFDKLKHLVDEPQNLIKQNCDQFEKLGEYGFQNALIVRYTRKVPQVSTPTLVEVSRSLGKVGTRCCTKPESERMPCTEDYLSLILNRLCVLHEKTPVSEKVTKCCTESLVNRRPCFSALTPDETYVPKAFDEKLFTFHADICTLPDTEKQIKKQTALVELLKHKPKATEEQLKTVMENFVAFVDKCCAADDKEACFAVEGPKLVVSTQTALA
Sequence of Concanavalin-A (Canavalia ensiformis) (P02866 whole entry, looked up): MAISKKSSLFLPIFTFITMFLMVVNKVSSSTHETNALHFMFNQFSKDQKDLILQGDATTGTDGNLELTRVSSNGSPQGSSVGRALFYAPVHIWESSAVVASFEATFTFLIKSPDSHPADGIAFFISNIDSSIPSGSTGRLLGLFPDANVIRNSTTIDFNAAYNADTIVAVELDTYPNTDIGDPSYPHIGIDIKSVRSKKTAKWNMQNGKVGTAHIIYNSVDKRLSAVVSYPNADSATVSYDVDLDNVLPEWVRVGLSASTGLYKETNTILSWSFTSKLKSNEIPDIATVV
Sequence of Focal adhesion kinase 1 (Homo sapiens) (Q05397 whole entry, looked up): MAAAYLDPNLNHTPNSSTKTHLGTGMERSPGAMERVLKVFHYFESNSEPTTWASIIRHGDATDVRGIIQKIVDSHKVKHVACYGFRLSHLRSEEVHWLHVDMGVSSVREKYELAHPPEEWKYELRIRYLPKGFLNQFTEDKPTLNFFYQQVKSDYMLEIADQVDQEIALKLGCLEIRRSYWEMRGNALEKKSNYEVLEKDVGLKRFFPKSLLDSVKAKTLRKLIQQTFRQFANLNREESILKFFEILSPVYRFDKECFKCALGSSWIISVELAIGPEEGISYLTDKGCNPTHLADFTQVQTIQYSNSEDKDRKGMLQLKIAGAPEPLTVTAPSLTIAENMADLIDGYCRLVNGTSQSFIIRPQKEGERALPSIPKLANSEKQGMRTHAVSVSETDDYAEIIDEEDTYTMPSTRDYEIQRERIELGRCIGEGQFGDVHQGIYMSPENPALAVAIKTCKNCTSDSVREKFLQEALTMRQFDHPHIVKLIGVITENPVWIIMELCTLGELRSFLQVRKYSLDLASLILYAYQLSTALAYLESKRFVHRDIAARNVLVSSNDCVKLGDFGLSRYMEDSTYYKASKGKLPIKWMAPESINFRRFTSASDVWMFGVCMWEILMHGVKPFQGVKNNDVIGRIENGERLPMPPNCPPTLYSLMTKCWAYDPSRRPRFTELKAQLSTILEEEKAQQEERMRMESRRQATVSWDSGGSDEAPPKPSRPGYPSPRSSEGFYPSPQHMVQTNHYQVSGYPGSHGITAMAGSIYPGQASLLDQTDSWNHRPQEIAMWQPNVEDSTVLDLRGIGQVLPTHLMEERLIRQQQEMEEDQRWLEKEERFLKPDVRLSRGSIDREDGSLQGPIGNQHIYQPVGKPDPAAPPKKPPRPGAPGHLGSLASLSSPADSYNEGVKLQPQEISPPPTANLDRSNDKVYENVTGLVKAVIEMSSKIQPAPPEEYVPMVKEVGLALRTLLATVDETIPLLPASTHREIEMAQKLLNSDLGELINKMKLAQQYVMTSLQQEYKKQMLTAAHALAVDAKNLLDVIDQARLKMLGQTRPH

CC(C)N1C(=O)c2ccccc2[C@@H](C(=O)NCc2ccccc2)[C@@H]1c1ccc(CO)cc1
composite z-score [1]: -2.18
composite Z-score [2]: 0.335 (inactive)
composite z-score [3]: -0.27
composite z-score [4]: -0.162
composite z-score [5]: 0.741
composite z-score [6]: 1.51
composite z-score [7]: 0.409
composite z-score [8]: 0.0504
composite z-score [9]: -0.184
composite z-score [10]: -1.07
composite z-score [11]: -1.36
composite z-score [12]: 0.369
composite z-score [13]: 0.427
composite z-score [14]: -1.22
composite z-score [15]: 0.815
composite z-score [16]: 0.82
z-score [17]: 1.64
composite z-score [18]: -1.28
composite z-score [19]: -1.51
z-score [20]: -0.886 (inactive)

CO[C@H]1O[C@H](CO)[C@@H](OC(=O)CCc2ccccc2)[C@@H]2OC(=O)[C@H](Cc3ccccc3)C/C=C/C[C@@H](Cc3ccccc3)C(=O)O[C@@H]12
composite z-score [1]: -0.707
composite Z-score [2]: 0.508 (inactive)
composite z-score [3]: -0.19
composite z-score [4]: -0.0928
composite z-score [5]: 0.746
composite z-score [6]: 0.75
composite z-score [7]: -0.662
composite z-score [8]: 0.506
composite z-score [9]: -0.845
composite z-score [10]: -1.04
composite z-score [11]: -0.13
composite z-score [12]: -0.109
composite z-score [13]: 0.186
composite z-score [14]: -0.565
composite z-score [15]: -0.618
composite z-score [16]: -0.38
z-score [17]: 1.01
composite z-score [18]: -0.71
composite z-score [19]: -1.32
z-score [20]: -1.21 (inactive)

NCCCCCCNC(=O)[C@@H]1C[C@@H]2C(=O)N[C@@H](Cc3ccccc3)C(=O)N2[C@@H]1c1ccc(O)cc1
composite z-score [1]: 0.676
composite Z-score [2]: 0.755 (inactive)
composite z-score [3]: 0.0418
composite z-score [4]: -0.112
composite z-score [5]: 0.65
composite z-score [6]: 0.68
composite z-score [7]: 0.915
composite z-score [8]: 1.06
composite z-score [9]: 0.283
composite z-score [10]: 1.12
composite z-score [11]: 1.94
composite z-score [12]: 0.434
composite z-score [13]: 0.332
composite z-score [14]: 0.63
composite z-score [15]: 0.898
composite z-score [16]: 0.312
z-score [17]: 0.613
composite z-score [18]: 0.104
composite z-score [19]: 0.931
z-score [20]: -1.15 (inactive)

O=C(NO)[C@]1(Cc2ccccc2)N=C(c2ccc(OCCCO)cc2)O[C@@H]1c1ccccc1
composite z-score [1]: 0.847
composite Z-score [2]: -0.876 (inactive)
composite z-score [3]: -0.183
composite z-score [4]: -0.0909
composite z-score [5]: 0.678
composite z-score [6]: -0.359
composite z-score [7]: 0.0192
composite z-score [8]: -0.32
composite z-score [9]: -0.671
composite z-score [10]: -1.06
composite z-score [11]: -0.0837
composite z-score [12]: 0.0707
composite z-score [13]: -1
composite z-score [14]: 0.141
composite z-score [15]: -0.248
composite z-score [16]: -0.0928
z-score [17]: 2.09
composite z-score [18]: -0.458
composite z-score [19]: 0.162
z-score [20]: -2.34 (inactive)

CC(C)(C)OC(=O)CC[C@]1(C(=O)NCc2ccccc2)COC(c2ccc(OCCCO)cc2)=N1
composite z-score [1]: 0.875
composite Z-score [2]: 0.603 (inactive)
composite z-score [3]: 0.0128
composite z-score [4]: 0.0377
composite z-score [5]: 0.673
composite z-score [6]: 2.41
composite z-score [7]: 1.49
composite z-score [8]: 1.25
composite z-score [9]: -1.45
composite z-score [10]: 0.255
composite z-score [11]: -0.518
composite z-score [12]: 1.25
composite z-score [13]: 0.444
composite z-score [14]: 0.694
composite z-score [15]: -0.0444
composite z-score [16]: -1.04
z-score [17]: 0.695
composite z-score [18]: -0.986
composite z-score [19]: 1.33
z-score [20]: -0.714 (inactive)

COC(=O)C1=CC(c2ccc(CO)cc2)=CC(C2CC2)N(C)C=C1C(=O)OC (stereo not given)
composite z-score [1]: 0.965
composite Z-score [2]: 0.498 (inactive)
composite z-score [3]: -0.0903
composite z-score [4]: -0.0617
composite z-score [5]: 0.874
composite z-score [6]: 1.73
composite z-score [7]: 0.969
composite z-score [8]: 0.862
composite z-score [9]: -0.73
composite z-score [10]: -0.0948
composite z-score [11]: 0.822
composite z-score [12]: -0.203
composite z-score [13]: 0.883
composite z-score [14]: 0.707
composite z-score [15]: -0.743
composite z-score [16]: -0.326
z-score [17]: 1.63
composite z-score [18]: -0.615
composite z-score [19]: 1.28
z-score [20]: -1.8 (inactive)

C=CCN1C(=O)[C@@]2(O[C@@H](CCn3cc(CCO)nn3)[C@H]([Si](C)(C)c3ccc(OC)cc3)[C@H]2C)c2cc(NC(=O)c3ccc(OC)cc3)ccc21
composite z-score [1]: -0.0754
composite Z-score [2]: -0.444 (inactive)
composite z-score [3]: 0.0676
composite z-score [4]: 0.443
composite z-score [5]: 0.156
composite z-score [6]: 1.36
composite z-score [7]: 0.493
composite z-score [8]: 1.15
composite z-score [9]: 0.808
composite z-score [10]: 1.08
composite z-score [11]: 0.309
composite z-score [12]: 0.812
composite z-score [13]: 0.129
composite z-score [14]: 0.323
composite z-score [15]: 1.14
composite z-score [16]: 0.645
z-score [17]: 2.77
composite z-score [18]: 1.02
composite z-score [19]: 0.922
z-score [20]: -1.51 (inactive)

C=CCNC(=O)[C@@H]1[C@H]2C(=O)O[C@H](c3ccccc3)[C@H](c3ccccc3)N2[C@H](c2ccc(O)cc2)[C@@]12C(=O)Nc1ccc(C#Cc3ccc(OC)cc3)cc12
composite z-score [1]: 0.29
composite Z-score [2]: 0.422 (inactive)
composite z-score [3]: 0.0563
composite z-score [4]: -0.0451
composite z-score [5]: 0.31
composite z-score [6]: 0.928
composite z-score [7]: 0.482
composite z-score [8]: 1.32
composite z-score [9]: -0.0134
composite z-score [10]: 1.12
composite z-score [11]: 1.11
composite z-score [12]: 1.2
composite z-score [13]: 0.552
composite z-score [14]: 0.924
composite z-score [15]: 1.03
composite z-score [16]: 0.363
z-score [17]: -1.18
composite z-score [18]: 0.849
composite z-score [19]: 1.14
z-score [20]: -0.968 (inactive)

CCOC(=O)C[C@H]1[C@H](OC(=O)c2ccc(C(=O)c3ccccc3)cc2)[C@@H](NC(=O)Cc2ccc(OC)cc2)c2cc(OCCCO)ccc2N1C(=O)Cc1ccc(OC)cc1
composite z-score [1]: 0.602
composite Z-score [2]: -0.333 (inactive)
composite z-score [3]: 0.0397
composite z-score [4]: -0.0505
composite z-score [5]: 0.0899
composite z-score [6]: 0.954
composite z-score [7]: 0.397
composite z-score [8]: 1.05
composite z-score [9]: -0.49
composite z-score [10]: 1.01
composite z-score [11]: 0.0446
composite z-score [12]: 1.07
composite z-score [13]: 0.551
composite z-score [14]: 0.729
composite z-score [15]: 0.295
composite z-score [16]: -0.078
z-score [17]: 2.88
composite z-score [18]: 0.607
composite z-score [19]: 0.855
z-score [20]: -0.927 (inactive)

CC(C)C(=C=CC[C@@H](O)c1ccc(CO)o1)CCO
composite z-score [1]: -0.596
composite Z-score [2]: 1.71 (inactive)
composite z-score [3]: -0.0984
composite z-score [4]: -0.11
composite z-score [5]: 0.795
composite z-score [6]: 0.57
composite z-score [7]: -0.0333
composite z-score [8]: 0.541
composite z-score [9]: 0.107
composite z-score [10]: 0.349
composite z-score [11]: 0.635
composite z-score [12]: -0.356
composite z-score [13]: -0.7
composite z-score [14]: 0.401
composite z-score [15]: 0.987
composite z-score [16]: 1.05
z-score [17]: 1.86
composite z-score [18]: 0.759
composite z-score [19]: 0.308
z-score [20]: -2.15 (inactive)
